For 19 compounds, Potency and activation results are on record in PubChem BioAssay (Tox21).

Records with an inconclusive call do not appear. A number with no mark means an inactive call. The source made the active and inactive calls. Unless noted, calls follow the shape of the dose curve; as a rule, active = well fitted curve in the direction sought with a large enough effect in the repeat runs; inconclusive = weak or mixed curves; inactive = no such curve, though single readings can be large; an effect the other way counts as inactive or inconclusive.

Test [1] in a line: qHTS assay to identify small molecule antagonists of the thyroid receptor (TR) signaling pathway - cell viability counter screen (AID 743064). Also: nearly all actives have a fitted effect of over 50% in size. Also: potency is read from the fitted curve at half-maximal effect. In short, it runs like this: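 Plate GH3.TRE-Luc cells; incubate 4 h at 37 °C; add compound, then T3 to 1 nM final; incubate 23.5 h; add CellTiter-Fluor; incubate 30 min at 37 °C, 5% CO2; read fluorescence.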
In general terms: In qHTS, concentration-response curves come from the screen itself.

For test [2], the system named is thyroid hormone receptor (rat, GH3 cells). Briefly: qHTS assay to identify small molecule agonists of the thyroid receptor (TR) signaling pathway (AID 743066; calls by dose curve).
For test [3], the target named is Estrogen receptor (Homo sapiens) (UniProt P03372). Briefly: qHTS assay to identify small molecule antagonists of the estrogen receptor alpha (ER-alpha) signaling pathway (AID 743069; active = well fitted curve in the direction sought with a large enough effect in the signal ratio in the repeat runs, not every such curve was filed as active; the % refers to the signal ratio). A digest of the protocol: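 HEK293 cells stably carrying an ER-alpha-UAS-bla beta-lactamase reporter were pre-cultured overnight in 2% charcoal-stripped FBS medium. Test compounds in DMSO were added together with 17beta-estradiol for 18 hr at 37C. Read-out was fluorescence after 2 hr with LiveBLAzer B/G FRET substrate at room temperature.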

Test [4] shares this target. Briefly: qHTS assay to identify small molecule agonists of the estrogen receptor alpha (ER-alpha) signaling pathway (AID 743075; calls by dose curve).
The target is the same in test [5]. Briefly: qHTS assay to identify small molecule agonists of the estrogen receptor alpha (ER-alpha) signaling pathway using the BG1 cell line (AID 743079). Also: nearly all actives have a fitted effect of over 20% in size. Conditions: BG1Luc4E2 cells, ERE-luciferase agonist, 22 h.
Test [6] in a line: qHTS assay to identify small molecule antagonists of the estrogen receptor alpha (ER-alpha) signaling pathway using the BG1 cell line (AID 743080; calls by dose curve;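 also: BG1 cells stimulated with 17beta-estradiol alongside compound; nearly all actives have a fitted effect of over 25% in size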). A digest of the protocol:
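BG1-Luc-4E2 cells (endogenous full-length ER-alpha, stable 4×ERE-luciferase) were starved 5 days in phenol-red-free medium with 10% charcoal-stripped FBS, plated 24 h, then given compound plus 17beta-estradiol for 21.5 h at 37 C; ONE-Glo luminescence read after 30 min.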

Test [7] is described as follows: qHTS assay to identify small molecule antagonists of the estrogen receptor alpha (ER-alpha) signaling pathway using the BG1 cell line - cell viability counter screen (AID 743081).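 Also: compound given together with 17beta-estradiol as the ER stimulus; nearly all actives have a fitted effect of over 45% in size.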 Also: potency is read from the fitted curve at half-maximal effect.
Another test has as its target Aromatase (Homo sapiens) (UniProt P11511). Briefly: qHTS assay to identify aromatase inhibitors (AID 743083). Also: nearly all actives have a fitted effect of over 55% in size.
Test [8] can be described thus: qHTS assay to identify small molecule antagonists of the thyroid receptor (TR) signaling pathway (AID 743065). Also: nearly all actives have a fitted effect of over 55% in size. In short, it runs like this:
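GH3.TRE-Luc rat pituitary cells carrying two TR response elements driving luciferase were plated for 4 h, given compound plus 1 nM T3 (final), and incubated 23.5 h at 37 C. ONE-Glo luminescence measured reporter inhibition; CellTiter-Fluor fluorescence tracked cytotoxicity.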

A short description of test [9]: qHTS assay to identify small molecule antagonists of the estrogen receptor alpha (ER-alpha) signaling pathway - cell viability counter screen (AID 743074; calls by dose curve; also: nearly all actives have a fitted effect of over 45% in size).
% is scaled to controls: 0 for no effect and ±100 for the full control effect.

Sequence of Estrogen receptor (Homo sapiens) (P03372 whole entry, looked up): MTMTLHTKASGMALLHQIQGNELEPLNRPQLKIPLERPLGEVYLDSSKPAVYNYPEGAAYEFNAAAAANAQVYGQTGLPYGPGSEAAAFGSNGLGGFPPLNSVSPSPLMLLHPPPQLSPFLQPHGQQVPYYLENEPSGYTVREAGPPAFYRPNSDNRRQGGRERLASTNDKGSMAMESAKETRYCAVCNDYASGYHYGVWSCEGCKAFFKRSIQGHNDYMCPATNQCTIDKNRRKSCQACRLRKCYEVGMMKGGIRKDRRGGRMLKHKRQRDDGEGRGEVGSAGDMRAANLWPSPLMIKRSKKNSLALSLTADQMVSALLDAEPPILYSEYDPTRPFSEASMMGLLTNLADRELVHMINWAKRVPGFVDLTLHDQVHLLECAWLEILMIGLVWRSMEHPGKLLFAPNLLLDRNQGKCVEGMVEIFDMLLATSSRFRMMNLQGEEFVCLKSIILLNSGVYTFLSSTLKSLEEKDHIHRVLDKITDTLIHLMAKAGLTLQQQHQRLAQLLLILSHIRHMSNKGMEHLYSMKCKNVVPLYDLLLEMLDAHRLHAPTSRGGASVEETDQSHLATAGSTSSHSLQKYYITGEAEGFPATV
Sequence of Aromatase (Homo sapiens) (P11511 whole entry, looked up): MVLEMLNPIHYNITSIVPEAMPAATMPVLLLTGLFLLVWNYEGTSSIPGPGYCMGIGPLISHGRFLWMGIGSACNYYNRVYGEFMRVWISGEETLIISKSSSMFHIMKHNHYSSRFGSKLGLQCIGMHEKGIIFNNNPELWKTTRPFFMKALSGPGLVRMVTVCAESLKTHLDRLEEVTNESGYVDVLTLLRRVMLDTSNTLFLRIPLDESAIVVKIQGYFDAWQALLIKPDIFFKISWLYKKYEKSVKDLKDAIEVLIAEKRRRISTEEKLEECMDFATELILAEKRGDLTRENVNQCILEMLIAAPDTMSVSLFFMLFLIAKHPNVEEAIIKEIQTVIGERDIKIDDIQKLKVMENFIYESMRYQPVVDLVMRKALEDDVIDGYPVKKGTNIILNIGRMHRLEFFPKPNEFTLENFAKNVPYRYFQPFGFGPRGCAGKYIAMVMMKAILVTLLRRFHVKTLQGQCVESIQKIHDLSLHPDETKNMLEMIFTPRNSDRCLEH

Consider `Clc1nc(Cl)nc(Nc2ccccc2Cl)n1`, for which the Potency entry in [1], in test [2], in test [3], in test [4], in [6] and in test [7] was “inactive” throughout. The Potency result in the test with Aromatase (Homo sapiens) is “inactive”. Besides, the activation in test [5] (at 70.3 µM (top of the series)) was 9.21%.

`CCC1(c2cccc(O)c2)CCCCN(C)C1` (centres undefined): the Potency result (in test [1]; in test [8]; in test [2]; in test [9]; in the test with Aromatase (Homo sapiens)) was “inactive” each time.

For the compound `O=CCCl`, the Potency entry in test [1], in test [2], in test [3], in test [9], in [4] and in [6] was “inactive” throughout. The Potency entry (in test [7]; with Aromatase (Homo sapiens)) was “inactive” each time. Also, in test [5] (at 70.3 µM (top of the series)), the activation was 14.1%.

Consider `CCCC(C)C1(CC)C(=O)N=C(S)NC1=O` (centres undefined), for which the Potency entry (in test [1]; in test [8]; in [2]; in test [9]; in test [7]; with Aromatase (Homo sapiens)) was “inactive” in each case.

As for `CC(C)C(C)(N)C#N` (centres undefined), the Potency entry (in test [1]; in test [8]; in test [2]; in test [7]; in the test with Aromatase (Homo sapiens)) was “inactive” throughout.

For `CCC(C)(C#N)N=NC(C)(C#N)CC` (centres undefined), the Potency result in test [1], in test [2], in test [3], in [9], in test [4] and in [6] was “inactive” each time. Also, the Potency result (in test [7]; with Aromatase (Homo sapiens)) was “inactive” each time. The activation in test [5] (at 70.3 µM (top of the series)) was -7.9%.

On to `CCCC[N+](=O)[O-]`, for which the Potency result in test [1], in [2], in test [3], in test [9], in [4] and in test [7] was “inactive” each time. In the test with Aromatase (Homo sapiens), the Potency result was “inactive”. Moreover, the activation in test [5] (at 70.3 µM (top of the series)) was 8.37%.

Turning to `N#CC(Br)(Br)C(N)=O`, the Potency entry in test [1], in [8], in test [9] and in test [7] was “inactive” in each case.

On to `O=C(O)c1c(Cl)ccc2cc(Cl)cnc12`, for which the Potency result in test [1], in test [2], in test [3], in test [9], in [4] and in test [7] was “inactive” each time. Also, the Potency entry with Aromatase (Homo sapiens) was “inactive”. In test [5] (at 70.3 µM (top of the series)), the activation is 3.83%.

Take `NC1(c2ccccc2)CCCCC1`: the Potency in [1] is 42.9 µM (active). For the same compound, the Potency result (in [2]; in test [3]; in [9]; in test [4]; in test [7]; with Aromatase (Homo sapiens)) was “inactive” throughout. Moreover, the activation in test [5] (at 70.3 µM (top of the series)) was 0.0889%.

For the compound `O=S1(=O)OCCO1`, the Potency result (in [1]; in test [8]; in [2]; in test [9]; in test [7]; with Aromatase (Homo sapiens)) was “inactive” in each case.

In the case of `CC(=O)OCC1=C(C(=O)O)N2C(=O)[C@@H](N)[C@H]2SC1`, the Potency result (in test [1]; in test [8]; in test [2]; in [9]; in test [7]; in the test with Aromatase (Homo sapiens)) was “inactive” in each case.

Turning to `COC(=O)c1ccccc1CS(=O)(=O)NC(=O)Nc1nc(OC)cc(OC)n1`, the Potency result in [1], in test [2], in test [3], in [9], in test [4] and in test [6] was “inactive” throughout. Also, the Potency entry (in test [7]; with Aromatase (Homo sapiens)) was “inactive” in each case. Besides, the activation in [5] (at 70.3 µM (top of the series)) is 1.94%.

For `CCCOC(=O)Cc1ccc(OCC(=O)N(CC)CC)c(OC)c1`, the Potency entry (in test [1]; in test [8]; in [2]; in [9]; with Aromatase (Homo sapiens)) was “inactive” throughout.

`Cn1c(CCCC(=O)O)nc2cc(N(CCCl)CCCl)ccc21`: the Potency result (in test [1]; in test [2]; in test [3]; in test [9]; in test [4]; in the test with Aromatase (Homo sapiens)) was “inactive” each time. In addition, the activation in test [5] (at 70.3 µM (top of the series)) was -7.85%. Besides, the Potency in test [7] is 1.06 µM (active).

Consider `Cc1cccc2sc3nncn3c12`, for which the Potency result in [1], in test [2], in test [3], in test [9], in test [4] and in [6] was “inactive” in each case. Further, the Potency entry (in [7]; with Aromatase (Homo sapiens)) was “inactive” each time. Besides, the activation in test [5] (at 70.3 µM (top of the series)) was 13.8%.

Take `C=CCc1cc(OC)c2c(c1)OCO2`: the Potency entry (in test [1]; in [8]; in test [2]; in test [7]; in the test with Aromatase (Homo sapiens)) was “inactive” each time.

Regarding `COc1ccc(C=O)cc1O`, the Potency result in test [1], in test [2], in test [3], in [9], in [4] and in [7] was “inactive” in each case. Besides, in the test with Aromatase (Homo sapiens), the Potency entry is “inactive”. Also, the activation in test [5] (at 95 µM (top of the series)) was 10.8%.

As to `Clc1ccc(C(Cl)(Cl)Cl)cn1`, the Potency result in test [1], in test [2], in test [3], in test [9], in [4] and in [7] was “inactive” throughout. In addition, the Potency entry with Aromatase (Homo sapiens) was “inactive”. Moreover, the activation in test [5] (at 70.3 µM (top of the series)) was -9.37%.
